Compound activity from PubChem.
CYP2C19 activ = human CYP2C19 activators, primary screen, biochemical, luminescence. Cytochrome P450 2C19 (Homo sapiens), P33261. 96,000 tested, under 10 active. recombinant CYP2C19, luciferin-H EGE luminescence; hits give high values; 0 = fully inhibited enzyme, 1 = untreated enzyme. AID 1025, 2008. activation factor at 5 µM;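 active = activation factor of at least 2 at 5 µM in the primary screen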;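 also: 0 = wells with 2.5 mM tranylcypromine and 1 = vehicle-only wells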
Target sequence (P33261 whole entry, looked up): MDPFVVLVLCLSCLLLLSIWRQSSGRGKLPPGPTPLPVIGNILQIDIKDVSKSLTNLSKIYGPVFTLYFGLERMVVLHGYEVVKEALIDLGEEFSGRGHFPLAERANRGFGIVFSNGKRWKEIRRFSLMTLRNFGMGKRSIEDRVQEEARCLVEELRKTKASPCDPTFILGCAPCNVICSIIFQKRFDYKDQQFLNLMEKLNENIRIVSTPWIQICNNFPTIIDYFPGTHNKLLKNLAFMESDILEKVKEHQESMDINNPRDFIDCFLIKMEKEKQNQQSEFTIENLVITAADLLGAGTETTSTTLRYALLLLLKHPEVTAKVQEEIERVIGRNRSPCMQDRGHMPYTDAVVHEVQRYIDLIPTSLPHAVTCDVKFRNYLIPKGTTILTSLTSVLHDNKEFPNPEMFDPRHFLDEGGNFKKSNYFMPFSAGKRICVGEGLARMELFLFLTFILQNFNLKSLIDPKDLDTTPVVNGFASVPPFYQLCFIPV
PLAP activator = PLAP enzyme activators, biochemical, luminescence, HTS. Alkaline phosphatase, placental type (Homo sapiens), P05187. purified PLAP enzyme, luminescent substrate read-out; hits give high values. activation fold at 20 µM. hit rate 1.2% among 96,000. AID 696, 2007; in the data active = activation fold above about 2
CYP2C19 inh = blockers of cytochrome P450 2C19 activity – biochemical, luminescence, ADME assay, primary screen; CYP2C19 Supersomes, luciferin-H EGE luminescence, 30 min; hit rate 21% among 96,000; inhibition, % at 5 µM; P33261;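 active = CYP2C19 inhibition above a set limit at 5 µM in the primary screen, cut at about 50% in these data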;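 also: plate controls were negative control wells for no effect and 2.5 mM tranylcypromine positive control for full effect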
CYP2C9 act = human CYP2C9 activators, primary screen, biochemical, luminescence; Cytochrome P450 2C9 (Homo sapiens), P11712; recombinant CYP2C9, luciferin-H conversion; hits give high values; factor 1 = untreated enzyme, 0 = blocked; activation factor at 5 µM; hit rate 1.4% among 96,000; AID 1024, 2008;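 active = activation factor of 2 or more for CYP2C9 at a 5 µM dose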;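 also: 0 = sulfaphenazole-blocked wells and 1 = vehicle-only wells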
CYP2C9 inhib = blockers of cytochrome P450 2C9 activity – biochemical, luminescence, ADME assay, primary screen | CYP2C9 Supersomes, luciferin-H conversion | inhibition, % at 5 µM | AID 777, 2007 | hit rate 20% among 96,000;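 active = blocking of liver enzyme CYP2C9 beyond about 50% at 5 µM, limit read from the data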
Numbers without * were called inactive. Hits are enriched below; roughly 31% of the tested compounds scored in any of these assays.

SMILES	CYP2C19 activ	PLAP activator	CYP2C19 inh	CYP2C9 act	CYP2C9 inhib
CCOc1ccc(OCc2cccc(C(=O)O)c2)cc1	0	1.1	100*	0	99*
COc1ccc(CNC(=O)CCCCCn2c(SCC#N)nc3cc4c(cc3c2=O)OCO4)cc1	0.5	2.1*	48	0.1	94*
CCN(CC)S(=O)(=O)c1cccc(-c2nnc(SC(C)C#N)n2Cc2ccccc2)c1 (stereo not drawn)	0.4	1.7	61*	0.4	64*
CCOc1ccccc1-n1c(SCC(=O)NC2CCCC2)nnc1-c1ccoc1C	0.3	1.4	68*	0.3	74*
CC(C)C(NC(=O)C1CCCCC1)C(=O)NC1CCN(Cc2ccccc2)CC1 (stereo not drawn)	1	1	0	1.1	-6
O=C(CCCc1nc2ccccc2s1)N1CCN(S(=O)(=O)c2cccs2)CC1	0.7	1.1	31	0.5	50
O=S(=O)(Nc1ccccc1)c1ccc(Oc2ncc(C(F)(F)F)cc2Cl)cc1	0.9	1.1	7	0.8	21
Cc1csc2ncc(C(=O)NCCc3ccccc3)c(=O)n12	0.5	1.4	54*	1.2	-17
CC1(C)CC(=O)C=C(Nc2ccccc2NC(=O)c2cnccn2)C1	1	1.2	0	0.6	42
CCOC(=O)CSc1nnc(CNc2ccc(Cl)cc2)n1-c1ccccc1	0.5	1.4	49	0.6	38
COc1ccccc1NC(=O)c1cc2n(n1)C(C(F)(F)F)CC(c1ccc3c(c1)OCO3)N2 (stereo not drawn)	0.2	1.3	81*	0.2	75*
CCCN1Cc2cccc(C(=O)Nc3ccc4c(c3)OCO4)c2C1=O	0.9	0.8	10	0.4	60*
C=CCCCCCCCCC(=O)NN	0	1	100*	0.1	89*
COc1ccc(-c2nc3nc(C)cc(=O)n3[nH]2)cc1	1	1	2	0.9	7
CCOc1cc(S(=O)(=O)N2CCCC2)ccc1Cl	0.5	1	51*	1.4	-43
CC(C(=O)OCC(=O)Nc1ncc(Cl)cc1Cl)N1C(=O)c2ccccc2C1=O (stereo not drawn)	0.9	1	9	0.9	5
COc1ccc(S(=O)(=O)Nc2ccc(N(C)C(C)=O)cc2)cc1	0.1	1.2	93*	0.2	83*
O=C(NCc1ccncc1)c1cccc(Cn2cc(Br)cn2)c1	0.1	1	88*	0.1	90*
O=C(NCc1ccc2c(c1)OCO2)C1CC(=O)N(c2ccc(O)cc2)C1 (stereo not drawn)	0.7	1	25	2.1*	-113
Cc1cc(C)nc(/N=C2\NC(=O)CC(C(=O)O)N2c2ccc(Cl)cc2)n1 (stereo not drawn)	1.1	1.2	-7	1	-4
O=C(Cn1nc(-c2ccc(Cl)cc2)ccc1=O)NCCN1CCOCC1	1.1	1.1	-7	1.1	-11
Cc1ccc(S(=O)(=O)N2CCCC(C(=O)Nc3cccnc3)C2)cc1 (stereo not drawn)	0.9	0.9	9	0.9	10
COc1ccccc1C(=O)Nn1c(C2CCC2)nc2ccccc2c1=O	0.5	1.2	54*	0.1	95*
Cc1nc(N)sc1-c1nnc(SCC(=O)Nc2ccccc2C(F)(F)F)n1C	1.2	0.9	-18	0.9	6
COc1ccc(S(=O)(=O)NC(C)C(=O)Nc2ccccc2F)cc1 (stereo not drawn)	0.6	0.9	43	1	3
SMILES	CYP2C19 activ	PLAP activator	CYP2C19 inh	CYP2C9 act	CYP2C9 inhib
N#Cc1nc(COc2ccc(F)cc2)oc1N1CCC(Cc2ccccc2)CC1	0.8	0.9	16	0.3	70*
CCCCCCCC(=O)NC(Nc1ccc(S(N)(=O)=O)cc1)C(Cl)(Cl)Cl (stereo not drawn)	0.9	1.3	15	0.2	77*
O=C(NNC(=O)C1CCCCC1)C(=O)NC1CCCCC1	1.1	1.3	-15	1.1	-7
CCOC(=O)Cc1nnc(NC(=O)C(CC)Sc2nncn2C)s1 (stereo not drawn)	1.1	1.1	-14	1	-3
COc1ccc(Cl)cc1C(=O)CSc1nnnn1C1CCCC1	0.2	1.5	76*	0.9	6
CCOC(=O)C(O)(C1C(=O)CC(C)(C)CC1=O)C(F)(F)F (stereo not drawn)	1	1.1	0	0.1	93*
